Records with an inconclusive call do not appear. Active and inactive are the calls of the source. Calls follow the shape of the full dose curve.
These molecules were tested against Retinoic acid receptor RXR-alpha (Homo sapiens) (UniProt P19793) (assay: qHTS assay for small molecule agonists of retinoid X receptor alpha signaling (AID 588544)). Settings: HEK293T RXRa-UAS-bla, beta-lactamase reporter, 18 h; series mostly up to 76.7 µM.
Description: NIH Chemical Genomics Center [NCGC] U.S. Environmental Protection Agency [EPA] National Institutes of Environmental Health Sciences [NIEHS] National Toxicology Program [NTP] NCGC Assay Overview The Retinoid X receptor (RXR), a nuclear hormone receptor is expressed in liver, spleen, placenta, epidermis, central nervous system. These receptors are able to form homo and heterodimers with other nuclear receptors and due to this heterodimerizing ability, RXR functions as master regulators producing diverse physiological effects. Three subtypes of RXR exist; alpha, beta and gamma. Retinoid X receptor alpha (RXR-alpha) has potential roles in metabolic signaling pathways, skin alopecia, dermal cysts, cardiac development, insulin sensitization etc. Therefore screening environmental chemicals on RXR-alpha signaling can be used for the studies focused on such therapeutic applications.
NCGC Assay Protocol Summary Using a beta-lactamase reporter-gene under control of Retinoid X receptor--alpha (RXR-alpha) response element, a cell-based assay [GeneBLAzer (RXR-alpha -UAS-bla assay developed by Invitrogen] was used to measure RXR-alpha ligands signaling. GeneBLAzer RXR-alpha -UAS-bla HEK293T cells were used with assay medium containing 2% charcoal-stripped FBS. The assay was performed in clear bottom black Greiner 1536-well plates. 9-cis-retinoic acid was used in the screen as the positive control. Library compounds were measured for their ability to stimulate the reporter gene activity. Compounds were screened in a titration series in 1536-well format. The fluorescence intensity (405 nm excitation, 460/530 nm emission) was measured using an EnVision plate reader. Data was normalized relative to 9-cis-retinoic acid control (500 nM, 100%), and DMSO only wells (basal, 0%). Concentration-response titration points for each compound were fitted to the Hill equation yielding concentrations of half-maximal stimulation (EC50) and maximal response (efficacy) values. qHTS protocol for RXR-alpha beta-lactamase assay in agonist mode [Step] [Parameter] [Value] [Description] 1. Reagent; 6 uL; 2500 cells/well 2. Incubation; 37 C for 4 hrs 3. Compounds; 23 nL; 0.59 nM to 92 uM 4. Controls (9-cis-retinoic acid); 23 nL, - One column with dose response, start 38 uM, 1:3 dilutions in duplicates - Final concentrations of 500 nM and 50 nM in two columns 5. Incubation; 37 C for 18 hrs 6. Detection reagent; 1 uL of CCF4-dye 7. Incubation; RT for 2 hrs 8. Detection; Fluorescence; Envision plate reader

Sequence of Retinoic acid receptor RXR-alpha (Homo sapiens) (P19793 whole entry, looked up): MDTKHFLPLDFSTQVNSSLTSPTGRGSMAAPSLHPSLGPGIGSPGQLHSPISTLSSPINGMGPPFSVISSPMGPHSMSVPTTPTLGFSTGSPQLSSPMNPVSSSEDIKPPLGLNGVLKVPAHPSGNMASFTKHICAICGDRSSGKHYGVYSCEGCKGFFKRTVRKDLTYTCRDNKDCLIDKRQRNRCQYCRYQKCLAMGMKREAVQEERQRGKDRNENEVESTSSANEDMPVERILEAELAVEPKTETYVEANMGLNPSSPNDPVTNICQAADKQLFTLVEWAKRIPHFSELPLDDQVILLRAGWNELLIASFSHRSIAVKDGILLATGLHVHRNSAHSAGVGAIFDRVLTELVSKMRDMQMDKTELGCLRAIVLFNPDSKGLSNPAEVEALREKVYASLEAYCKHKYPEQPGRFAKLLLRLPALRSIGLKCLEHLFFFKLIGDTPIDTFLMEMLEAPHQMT

| Compound | outcome |
| --- | --- |
| O=C1NC(=O)C(c2ccccc2)(c2ccccc2)N1 | inactive |
| CN(C)CCC(c1ccccc1)c1ccccn1 (stereo not given) | inactive |
| CC(=O)N[C@@H](CS)C(=O)O | inactive |
| CCCNC(=O)NS(=O)(=O)c1ccc(Cl)cc1 | inactive |
| CCCCC1C(=O)N(c2ccccc2)N(c2ccccc2)C1=O | inactive |
| O=c1[nH]cnc2c1ncn2[C@H]1CC[C@@H](CO)O1 | inactive |
| CC(=O)c1ccc(S(=O)(=O)NC(=O)NC2CCCCC2)cc1 | inactive |
| O=C(O)c1cc(-c2ccccc2)nc2ccccc12 | inactive |
| O=C(O)Cc1cccc2ccccc12 | inactive |
| O=c1c(O)c(-c2ccc(O)cc2)oc2cc(O)cc(O)c12 | inactive |
